Compound activity deposited in PubChem BioAssay by several laboratories.
ALR inh: inhibitors of human ALR sulfhydryl oxidase, primary screen, biochemical, H2O2 detection, HRP-luminol luminescence, single point; FAD-linked sulfhydryl oxidase ALR (Homo sapiens), P55789; purified ALR, DTT oxidation; inhibition, % (no concentration beside the values); actives 3.8% (n = 290,000);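 active = mean replicate inhibition above about 79%, with every replicate also reaching it, limit read from the data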
Target sequence (P55789 whole entry, looked up): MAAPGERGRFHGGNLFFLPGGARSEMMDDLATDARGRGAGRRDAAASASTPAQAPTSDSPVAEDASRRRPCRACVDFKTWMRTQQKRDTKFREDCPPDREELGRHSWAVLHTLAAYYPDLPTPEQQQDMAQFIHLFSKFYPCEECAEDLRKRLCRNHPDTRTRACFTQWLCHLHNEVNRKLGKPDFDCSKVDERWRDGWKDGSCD
A3G deaminase: APOBEC3G DNA deaminase inhibitors, primary screen, biochemical, fluorescence, single-stranded DNA substrate, uHTS | AID 493012, 2011 | actives 0.28% (n = 330,000) | inhibition, % at 20 µM | recombinant A3G, ssDNA deamination FAM/TAMRA fluorescence;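 active = inhibition of at least 40% at 20 µM, with no more than 30% in the related APOBEC3A deaminase screen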;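 also: plate controls were DMSO wells with A3G for no effect and wells lacking A3G enzyme for full effect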
Target sequence (Q9HC16 whole entry, looked up): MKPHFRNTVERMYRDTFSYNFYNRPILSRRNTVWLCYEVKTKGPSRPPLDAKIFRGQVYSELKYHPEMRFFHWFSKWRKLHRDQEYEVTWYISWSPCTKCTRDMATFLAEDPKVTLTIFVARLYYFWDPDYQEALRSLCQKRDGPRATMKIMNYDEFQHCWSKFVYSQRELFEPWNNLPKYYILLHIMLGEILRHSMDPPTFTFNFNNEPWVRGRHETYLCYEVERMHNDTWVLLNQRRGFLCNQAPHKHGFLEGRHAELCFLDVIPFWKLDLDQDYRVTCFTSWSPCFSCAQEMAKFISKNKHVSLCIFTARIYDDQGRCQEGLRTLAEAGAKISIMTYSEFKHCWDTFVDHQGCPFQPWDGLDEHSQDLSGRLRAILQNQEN
APOBEC3A inh: APOBEC3A ssDNA deaminase inhibitors, primary screen, selectivity assay for APOBEC3G inhibitor project, biochemical, FAM/TAMRA oligo cleavage fluorescence; AID 493011, 2011; actives 0.41% (n = 330,000); recombinant A3A, FAM/TAMRA ssDNA deamination fluorescence; inhibition, % at 20 µM;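 active = at least 40% inhibition at 20 µM here, with at most 30% in a related deaminase screen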;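 also: plate controls were A3A with DMSO for no effect and wells lacking A3A enzyme for full effect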
PfM18AAP inh: PfM18AAP inhibitors, malaria aminopeptidase, primary screen, biochemical, QFRET, recombinant enzyme | M18 aspartyl aminopeptidase (Plasmodium falciparum 3D7) | inhibition, % at 7.35 µM | H-Glu-NHMec fluorogenic cleavage | actives 1.2% (n = 290,000);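 active = inhibition above the campaign mean inhibition over all tested compounds plus 3 SD, cut at about 28% in these data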;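 also: 0% = plate median of test compound wells and 100% = 2 mM ZnCl2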
CR mimetic SO: reduction of superoxide in aged yeast, primary screen, HTS; actives 0.18% (n = 330,000); S. cerevisiae aged cells, superoxide DHE fluorescence; active compounds read low; superoxide response (% of plate mean), % at 10 µM; AID 2690, 2010;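 active = superoxide response under a set limit, about three screen SD below normal, cut at about 65% in these data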;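 also: yeast aged for seven days with compound at 30 °C before DHE staining; 100% = average MFI of all compound-treated wells on the plate with controls excluded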
NRP1-CendR mod: modulators of CendR peptide binding to NRP-1, primary screen, biochemical, fluorescence polarization, uHTS | Neuropilin-1 (Homo sapiens), O14786 | FAM-RPARPAR peptide binding to NRP-1 | inhibition, % at 25 µM | actives 0.85% (n = 360,000) | AID 602438, 2012;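 active = inhibition or corrected inhibition above about 18%, plus a signal ratio from 0.5 to 1.5, limit read from the data, passing the limit was not always enough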
CR mimetic CP: superoxide lowering in aged yeast cells, confirmation, cherry picked compounds | shares compounds with CR mimetic SO | S. cerevisiae aging, superoxide DHE fluorescence; active compounds read low | superoxide response (% of plate), % at 10 µM | actives 1% (n = 850);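 active = superoxide signal below 65% of the plate average of sample wells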;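 also: cells aged with compound for 7 days at 30 degrees C before staining; 100% equals mean DHE fluorescence of all compound wells on the plate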
DHE fluor count: DHE quenching or ROS scavenging interference in aged yeast, artefact control for yeast caloric restriction mimetic project, S. cerevisiae BY4741, flow cytometry; 850 tested, under 10 active; fluorescence response, % at 10 µM; shares compounds with CR mimetic SO; DHE fluorescence; active compounds read low;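 active = fluorescence response below 15%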;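 also: percent of the mean fluorescence averaged over all compound wells on the plate; lower means stronger quenching of DHE signal or ROS scavenging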
Active calls of the source: *; . = not tested or not shown. Sampled rows, rich in hits. Any-hit rate of the full collection: about 5.2%.

SMILES | ALR inh | A3G deaminase | APOBEC3A inh | PfM18AAP inh | CR mimetic SO | NRP1-CendR mod | CR mimetic CP | DHE fluor count
O=C(COC(=O)c1cc(S(=O)(=O)N2CCOCC2)cs1)c1ccccc1 | -7.1 | -6.4 | -3.7 | -0.2 | 64.5* | 4.2 | 108.5 | 111.9
C=C1c2cccc(O)c2C(O)=C2C(=O)[C@]3(O)C(O)=C(C(N)=O)C(=O)[C@@H](N(C)C)[C@@H]3[C@@H](O)[C@H]12 | 35.7 | 91.2 | 98.2 | 18.4 | 90.2 | 13.1 | . | .
CC1(C)CC(=O)C=C(Nc2ccc(F)c(Cl)c2)C1 | -2.0 | -7.5 | -6.2 | 5.3 | 62.2* | -3.4 | 98.9 | 94.6
CCOc1cc(NC(=S)Nc2ccccc2)c(OCC)cc1NC(=O)c1ccc(OC)cc1 | -10.6 | -3.6 | 1.3 | 11.1 | 107.3 | 3.1 | . | .
Oc1ccccc1/C=C/c1noc(-c2ccccc2O)n1 | -2.2 | -5.5 | 2.4 | -0.2 | 103.0 | 12.7 | . | .
Cc1cc(N)ccc1-n1c(C)ccc1C | 17.5 | -7.6 | -3.9 | 21.9 | 93.0 | -9.5 | . | .
CC(C(=O)Nc1ccc(S(=O)(=O)Nc2ncccn2)cc1)N1C(=O)c2ccccc2S1(=O)=O (stereo not given) | -4.6 | -8.7 | -2.5 | . | 101.4 | 11.8 | . | .
O=C(c1cc2ccccc2cc1O)N1CCCC(C(F)(F)F)C1 (stereo not given) | 24.0 | -3.4 | -3.7 | 12.9 | 94.6 | 16.5 | . | .
O=C(CN1C(=O)NC2(CCCC2)C1=O)N1CCN(c2ccccc2O)CC1 | 57.1 | -1.5 | -1.8 | . | 72.3 | 7.3 | . | .
Clc1cccc(-c2ccc(C=Nc3ccc(N4CCOCC4)cc3)o2)c1 | 62.0 | . | . | 6.5 | 52.9* | -1.3 | 93.3 | 96.2
CN(C)S(=O)(=O)N1CCN(c2cccc(Cl)c2)CC1 | -1.9 | -7.1 | -4.9 | 4.1 | 64.3* | 2.8 | 108.8 | 89.4
CS(=O)(=O)c1ccc(C(=O)NCC2(N3CCOCC3)CCCCC2)cc1 | -6.3 | -3.3 | -2.2 | . | 91.7 | 12.1 | . | .
COc1cccc(CN2C(=O)C(C)N(C(=O)c3c(F)cccc3F)c3ccccc32)c1 (stereo not given) | . | -2.0 | -1.5 | 1.5 | 94.1 | 7.8 | . | .
CC(C)=NNC(=O)c1c(O)c2ccccc2[nH]c1=O | . | -0.3 | 7.1 | -7.4 | 62.1* | 2.6 | 83.0 | 94.4
Cc1noc(C)c1C(=O)N(CC(C)C)c1nc2ccccc2s1 | 1.2 | -2.2 | -0.6 | -4.3 | 60.8* | 7.5 | 90.0 | 91.3
NC(=O)CC1C(=O)N(c2ccc(Cl)cc2)C(=S)N1NC(=O)c1cccc(F)c1 (stereo not given) | 22.0 | 0.8 | -4.0 | 14.8 | 20.9* | -9.8 | 98.8 | 106.8
CC(NC(=S)NCCCN1CCOCC1)C1CC2CCC1C2 (stereo not given) | . | . | . | 1.8 | . | 5.5 | . | .
CN=c1scc(C)n1/N=C/c1cc(Br)c(O)c(Br)c1 | . | -13.2 | 4.0 | 18.5 | 98.9 | 1.2 | . | .
O=c1c2c3n(c(=O)nc2[nH]n1-c1ccccc1)CCCCC3 | -3.6 | -6.4 | -4.1 | -2.1 | 91.0 | 7.3 | . | .
COc1ccc(N2CCN(C(=O)c3ccc(C)c(Cl)c3)CC2)cc1 | 13.2 | -5.2 | -2.0 | 1.0 | 83.0 | 0.6 | 93.6 | 99.3
O=c1c2ccccc2ncn1Cc1ccccc1 | -9.2 | -0.4 | 27.1 | 0.6 | 57.1* | -6.3 | 97.8 | 94.8
Cc1ccccc1OCC(=O)OCn1nnc2ccccc2c1=O | -1.0 | 4.7 | -1.2 | -8.7 | 64.6* | 6.6 | 108.7 | 102.1
NC1=C(c2ccccc2)C(=O)NC1=O | -0.5 | -11.2 | -5.4 | 0.5 | 36.6* | 7.8 | 99.1 | 106.2
CCN(CC)S(=O)(=O)c1ccc(N2CCCC2)c(NC(=O)Cc2cc(OC)c(OC)c(OC)c2)c1 | -8.0 | -6.6 | -2.2 | 3.2 | 101.8 | -15.7 | 108.4 | 102.2
Cc1cc(NC(=O)CN2CCN(c3ccccn3)CC2)ccc1Br | -2.2 | -9.7 | -4.8 | 1.8 | 106.1 | 10.5 | 105.5 | 102.8
SMILES | ALR inh | A3G deaminase | APOBEC3A inh | PfM18AAP inh | CR mimetic SO | NRP1-CendR mod | CR mimetic CP | DHE fluor count
O=C1CC(N2CCN(S(=O)(=O)c3ccccc3F)CC2)C(=O)N1c1ccc(F)cc1F (stereo not given) | 6.1 | -5.8 | 0.5 | . | 65.5* | 17.9 | 108.5 | 89.3
CCc1ccc(-c2cn3c(n2)SCC3)cc1 | -2.2 | 0.0 | 1.3 | -4.1 | 97.7 | -0.2 | . | .
COc1ccc(CNC(=O)c2sccc2C)cc1 | 1.7 | -13.3 | 3.1 | -9.8 | 114.4 | -6.0 | . | .
O=c1cc(O)c2c(=O)n(C3CCCCC3)c3ccccc3c2o1 | 16.3 | 0.9 | 6.6 | -3.2 | 98.0 | -29.4 | 90.0 | 91.4
COc1ccc(-c2cc(OC)c3c(C)oc(C)c3c(=O)c2)cc1OC | -0.9 | 3.8 | 2.0 | 21.9 | 109.6 | -13.3 | . | .
COc1ccc(S(=O)(=O)Nc2cc(Cl)ccc2OC)cc1 | 4.4 | . | . | -1.7 | 89.3 | 3.6 | 109.5 | 108.4
CC(Nc1oc(-c2ccco2)nc1C#N)c1ccccc1 (stereo not given) | 26.0 | -0.8 | 0.7 | 0.6 | 103.6 | -8.2 | . | .
COc1ccc(-n2nc3c(c2NC(=O)C(C)Oc2ccccc2)CS(=O)(=O)C3)cc1 (stereo not given) | -0.8 | -2.5 | -1.7 | -2.6 | 53.7* | 8.6 | 116.6 | 113.7
O=C(O)c1cc(NCc2ccccc2C(F)(F)F)ccc1N1CCOCC1 | 68.3 | 2.1 | 4.3 | 13.1 | 102.5 | 9.5 | . | .
CC(C(=O)Nc1ccccc1)N1CCN(c2ccccn2)CC1 (stereo not given) | -2.0 | -10.9 | -4.9 | 3.2 | 103.1 | -5.9 | 96.8 | 97.7
COc1ccc(Cl)cc1NC(=O)C(C)N1CCN(c2ccccn2)CC1 (stereo not given) | 0.4 | -5.4 | -0.4 | -6.3 | 104.5 | -5.0 | 96.9 | 96.1
Cc1ccccc1C(=O)N1CCC(C(=O)NC2CCCCCC2)CC1 | -2.3 | -0.2 | 1.8 | 3.2 | 87.5 | 8.8 | . | .
O=C(O)C1CCCN1S(=O)(=O)c1ccc(F)cc1 (stereo not given) | . | -5.5 | 0.3 | -3.0 | 104.3 | 7.8 | 96.3 | 90.5
COc1ccc(NC(=O)COC(=O)CN2C(=O)NC(C)(C)C2=O)cc1 | . | -1.8 | 1.6 | . | 95.6 | 5.2 | . | .
Cc1csc(SCC(=O)Nc2cc(S(=O)(=O)N3CCCC3)ccc2Cl)n1 | -9.3 | -2.9 | 2.0 | 1.2 | 115.5 | 4.6 | . | .
